Rpn11 inh: Rpn11 (human) deubiquitinase inhibition; 360,000 tested, 0.59% active; human 26S proteasome, Ub4-pepOG fluorescence polarization; 20S core pre-blocked with epoxomicin; AID 588493; inhibition, % at 20 µM;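 active means inhibition at 20 µM, scaled to each plate's controls, above about 33%, limit read from the data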
HNF4A DNA FP: change in binding of human HNF4 alpha to DNA. P41235. HNF4a-FITC DNA binding, fluorescence polarization, 1 h. activity change, % at 10 µM. 360,000 tested, 0.3% active. AID 1224865; in the data active means activity change above about 30%, passing the limit was not always enough
NRP1-CendR mod: NRP-1/CendR interaction modulation; O14786; FAM-RPARPAR peptide binding to NRP-1, fluorescence polarization; inhibition, % at 25 µM; 360,000 tested, 0.85% active;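 active means inhibition or corrected inhibition above about 18%, plus a signal ratio from 0.5 to 1.5, limit read from the data, passing the limit was not always enough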
Fh CTSL1 inh: counter-screen for PFM18AAP inhibitors: inhibitors of F. hepatica cathepsin L1 | 300,000 tested, 0.49% active | inhibition, % at 5.96 µM | AID 1906 | recombinant F. hepatica cathepsin L1, Z-Leu-Arg-MCA fluorescence;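 active means inhibition above the mean of all tested compounds plus 3 SD, set per screening campaign, cut at about 17% in these data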
PHOSPHO1 inh: PHOSPHO1 (human) inhibition | recombinant PHOSPHO1, absorbance phosphatase assay | inhibition, % at 13.3 µM | 290,000 tested, 1.1% active | AID 1565; in the data active means inhibition above about 60%
TPT1 inhibitor: inhibitors of Candida albicans tRNA 2'-phosphotransferase TPT1; recombinant caTPT1, FP RNA substrate dephosphorylation; 300,000 tested, 0.81% active; inhibition, % at 5 µM;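 active means inhibition above the mean of all tested compounds plus 3 SD, set per screening campaign, cut at about 24% in these data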
TPT1 inh confirm: TPT1 (C. albicans) inhibition, confirmation. shares compounds with TPT1 inhibitor. AID 2149. recombinant caTPT1, fluorescence polarization, RNase T1 coupled. inhibition, % at 5 µM. 2,400 tested, 74% active;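 active means inhibition above the primary screen limit, the mean inhibition of all tested compounds plus 3 SD, cut at about 25% in these data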
RNase T1 counter: counter-screen for TPT1 inhibitors: inhibitors of Aspergillus oryzae RNase T1. shares compounds with TPT1 inhibitor. RNase T1 cleavage, fluorescence polarization, 1536-well. inhibition, % at 5 µM. 2,400 tested, 83% active;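 active means inhibition above the solvent-only control well mean plus 3 SD, limit set per screening run, cut at about 23% in these data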;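 further: inhibitors block cleavage so intact labeled substrate keeps polarization high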
Rpn11 inh conf: confirmation of human proteasome Rpn11 inhibitors; shares compounds with Rpn11 inh; purified human 26S proteasome, Ub4-pepOG fluorescence polarization; proteasome pretreated with epoxomicin; inhibition, % at 20 µM; 1,900 tested, 29% active
MMP-2 counter: counter-screen for RPN11 inhibitors: inhibition of human MMP-2. shares compounds with Rpn11 inh. recombinant MMP-2, FRET peptide cleavage fluorescence. inhibition, % at 20 µM. 1,900 tested, 4% active;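 further: human MMP-2 activated beforehand with APMA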
Thrombin FP: thrombin (bovine) inhibition counter-screen; 1,900 tested, 13% active; bovine thrombin cleavage of Ub4-pepOG, fluorescence polarization; shares compounds with Rpn11 inh; inhibition, % at 20 µM;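 active means mean inhibition at least 40% at 20 µM, or signal 3 deviations below plate average, so some actives read negative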
Target sequence (P00735 whole entry, looked up): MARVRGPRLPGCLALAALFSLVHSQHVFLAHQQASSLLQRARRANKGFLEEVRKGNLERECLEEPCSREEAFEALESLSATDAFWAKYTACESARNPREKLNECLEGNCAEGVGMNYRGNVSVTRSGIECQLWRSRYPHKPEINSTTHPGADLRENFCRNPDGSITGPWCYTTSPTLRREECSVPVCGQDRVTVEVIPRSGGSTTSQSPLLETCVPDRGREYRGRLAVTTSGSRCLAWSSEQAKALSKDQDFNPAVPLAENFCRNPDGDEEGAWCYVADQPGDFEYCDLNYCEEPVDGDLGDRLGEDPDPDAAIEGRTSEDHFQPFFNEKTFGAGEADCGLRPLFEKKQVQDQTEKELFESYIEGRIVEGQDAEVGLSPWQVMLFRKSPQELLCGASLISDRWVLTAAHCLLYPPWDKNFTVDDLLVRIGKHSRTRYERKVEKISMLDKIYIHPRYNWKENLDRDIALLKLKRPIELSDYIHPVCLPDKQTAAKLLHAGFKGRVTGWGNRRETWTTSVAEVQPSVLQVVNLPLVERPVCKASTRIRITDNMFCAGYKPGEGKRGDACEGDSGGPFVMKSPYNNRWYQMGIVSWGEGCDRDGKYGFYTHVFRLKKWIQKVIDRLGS
Each line names hits and unclear results; the compound was inactive in the other large screens (follow-up assays come after a bar, where shown). Shown are actives, neighbours in structure and some others; about 3.3% of the full set was active somewhere. Unless noted, no stated cut-off is given here; in the data, active means inhibition above about 40%; inactive means the rest.

O=C(NCCc1ccccc1)C1CCC(=O)N(Cc2cccc(C(F)(F)F)c2)C1 (centres undefined)	none (no result: Fh CTSL1 inh, TPT1 inhibitor)
COc1ccc(CNC(=O)CN(c2cccc([N+](=O)[O-])c2)S(C)(=O)=O)cc1	none
COc1cc(/C=C2\SC(c3ccc(C)cc3)=NC2=O)cc(OC)c1O	Rpn11 inh 46.8, TPT1 inhibitor 47.8 | TPT1 inh confirm 66.5 | RNase T1 counter 79.5 | Rpn11 inh conf 40.7 | MMP-2 counter inactive | Thrombin FP inactive
CNC(=O)C(C)N1c2cccc3cccc(c23)S1(=O)=O (centres undefined)	none (no result: Fh CTSL1 inh, PHOSPHO1 inh, TPT1 inhibitor)
COc1cc(/C=C2/C(=O)NN(c3ccccc3)C2=O)cc(Br)c1O	Rpn11 inh 48, TPT1 inhibitor 54 | TPT1 inh confirm 84 | RNase T1 counter 103 | Rpn11 inh conf 55 | MMP-2 counter inactive | Thrombin FP 52
C/C(=N\Nc1ccc([N+](=O)[O-])cc1)c1cc2ccccc2o1	Rpn11 inh 108.2, HNF4A DNA FP 55.9, TPT1 inhibitor 111.0 | TPT1 inh confirm 110.8 | RNase T1 counter 112.7 | Rpn11 inh conf 59.9 | MMP-2 counter inactive | Thrombin FP inactive
Cc1cc(C(=O)c2cccs2)c(N)s1	Rpn11 inh 52.9, TPT1 inhibitor 34.6 | TPT1 inh confirm 39.7 | RNase T1 counter 49.0 | Rpn11 inh conf 49.8 | MMP-2 counter inactive | Thrombin FP inactive
NC(=O)C1=C[C@H](c2ccc(C(F)(F)F)cc2)C[C@H](OCCCCO)O1	none
COc1cc(/C=C2/C(=N)N3C(=NC2=O)SN=C3S(C)(=O)=O)ccc1OC(=O)c1ccco1	Rpn11 inh 69, HNF4A DNA FP 51, TPT1 inhibitor 25 | TPT1 inh confirm 32 | RNase T1 counter 36 | Rpn11 inh conf 67 | MMP-2 counter inactive | Thrombin FP inactive
Cc1ccccc1N=C(c1ccccc1)C1C(=O)c2ccccc2C1=O	none (no result: Fh CTSL1 inh, PHOSPHO1 inh, TPT1 inhibitor)
CC(C)c1ccc2c(c1)C1Cc3ccccc3C1N2 (centres undefined)	Rpn11 inh 56.8, TPT1 inhibitor 28.6 | TPT1 inh confirm inactive | RNase T1 counter 21.5 | Rpn11 inh conf inactive | MMP-2 counter inactive | Thrombin FP inactive
COc1ccc(S(=O)(=O)N2CCCOC2CNC(=O)C(=O)NCCO)cc1 (centres undefined)	none (no result: Fh CTSL1 inh, PHOSPHO1 inh, TPT1 inhibitor)
C(=C\c1ccc2ccccc2n1)/c1ccccc1	none
Cc1cccc(NC(=S)N(CCCN2CCOCC2)C(C)c2cc3ccccc3o2)c1C (centres undefined)	none
O=C(NN1C(=O)/C(=C/c2ccc(O)c([N+](=O)[O-])c2)SC1=S)c1ccccc1Cl	Rpn11 inh 70.9, TPT1 inhibitor 75.2 | TPT1 inh confirm 55.0 | RNase T1 counter 66.2 | Rpn11 inh conf 51.5 | MMP-2 counter inactive | Thrombin FP 42.2
S=c1[nH]nc(Cc2ccccc2)n1Cc1ccco1	none
O=C(NC(c1ccc(F)cc1)c1ccc2ccccc2n1)C1CCN(Cc2ccc(Oc3ccccc3)cc2)CC1 (centres undefined)	none (no result: Fh CTSL1 inh, PHOSPHO1 inh, TPT1 inhibitor)
Cc1ccccc1Nc1cccc2nonc12	Rpn11 inh 40, TPT1 inhibitor 37 | TPT1 inh confirm 42 | RNase T1 counter 54 | Rpn11 inh conf inactive | MMP-2 counter inactive | Thrombin FP inactive
Cc1cccc(-n2cnc(C(=O)NNC(=S)Nc3ccc(Cl)cc3)c2)n1	none
N=C1/C(=C\c2ccc(-c3cccc(Cl)c3)o2)C(=O)N=C2SC=C(c3ccccc3)N12	Rpn11 inh 66, TPT1 inhibitor 60 | TPT1 inh confirm 44 | RNase T1 counter 56 | Rpn11 inh conf 73 | MMP-2 counter inactive | Thrombin FP 49
CCN(CCNC(=O)c1cccc(N2CCCC2=O)c1)c1ccccc1	none
CN1CCN(C(=O)/C(=C/c2ccc(N(C)C)cc2)NC(=O)c2ccccc2)CC1	Rpn11 inh 49, TPT1 inhibitor 45 | TPT1 inh confirm 48 | RNase T1 counter 58 | Rpn11 inh conf inactive | MMP-2 counter inactive | Thrombin FP inactive
CC(SCc1nc2sc3c(c2c(=O)[nH]1)CCCC3)C(=O)Nc1ccccn1 (centres undefined)	Rpn11 inh 45, TPT1 inhibitor 32 (no result: PHOSPHO1 inh) | TPT1 inh confirm 39 | RNase T1 counter 50 | Rpn11 inh conf inactive | MMP-2 counter inactive | Thrombin FP inactive
Cc1ccc(NC(=O)C(C)SCc2nc3sc4c(c3c(=O)[nH]2)CCCC4)nc1 (centres undefined)	Rpn11 inh 55, TPT1 inhibitor 26 | TPT1 inh confirm 37 | RNase T1 counter 45 | Rpn11 inh conf 49 | MMP-2 counter inactive | Thrombin FP inactive
O=C(COc1cccnc1[N+](=O)[O-])NCc1ccccc1	none
CCOC(=O)C1=NOC(C(=O)NN(C)c2ncc(C(F)(F)F)cc2Cl)C1 (centres undefined)	none
Cc1ccc(C(=O)OC2OC(=O)C(Cl)=C2N2CCOCC2)cc1 (centres undefined)	none
COc1cc(/C=C2/C(=O)NN(c3ccc(Cl)cc3)C2=O)cc(OC)c1O	Rpn11 inh 63, TPT1 inhibitor 97 | TPT1 inh confirm 151 | RNase T1 counter 154 | Rpn11 inh conf 62 | MMP-2 counter inactive | Thrombin FP 54
C=CCOn1c(C)c(C(C)=O)c2c3no[n+]([O-])c3ccc21	none
O=C1OC(c2cccs2)=N/C1=C\c1ccc(-c2cccc(Cl)c2)o1	Rpn11 inh 48, TPT1 inhibitor 40 | TPT1 inh confirm 166 | RNase T1 counter 171 | Rpn11 inh conf inactive | MMP-2 counter inactive | Thrombin FP inactive
CSc1ccccc1-c1n[nH]c(=S)o1	none (no result: Fh CTSL1 inh, TPT1 inhibitor)
Cc1cc(N2CCCC2)ccc1/C=C1/C(=O)N(C)C(=S)N1C	Rpn11 inh 43, TPT1 inhibitor 73 | TPT1 inh confirm 67 | RNase T1 counter 76 | Rpn11 inh conf inactive | MMP-2 counter inactive | Thrombin FP inactive
